Measurements: PubChem BioAssay AID618 (Sanford-Burnham Center for Chemical Genomics, 2007)
About 540 (0.62%) of roughly 87,000 compounds were called active. This is one part of a sample in which actives are shown more often than they occur. No rule for the calls is given here. Entries with a potency or affinity are not part of this list.

test: MT1-MMP gene expression reporter suppression – cell-based, luciferase reporter, luminescence (AID 618); settings: MT1-MMP promoter luciferase reporter cells;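 also: actives suppress MT1-MMP promoter-driven transcription so potencies describe inhibitors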

SMILES	outcome
Cc1cc(C(=O)CN2C(=O)c3ccccc3S2(=O)=O)c(C)n1-c1ccccc1	active
CC1=[N+]([O-])C(N2CCOCC2)C(O)(c2ccccc2)C1 (stereo not drawn)	inactive
O=C(CSc1nc2ccccc2s1)CSc1nc2ccccc2s1	inactive
CCC(=O)c1ccccc1OCCCn1cncn1	inactive
Cc1ccc(-n2nc(C)c3c(C)cc(=O)[nH]c32)cc1	inactive
COC(=O)c1sc(NC(=O)c2ccoc2C)nc1C	inactive
CC(C)(C)NS(=O)(=O)c1ccc(CCC(=O)NCc2cccnc2)cc1	inactive
CC1=CC(=C2C(=O)c3ccccc3C2=O)C=C(C)O1	inactive
Clc1ccccc1OCc1nc(-c2ccncc2)no1	inactive
CC1CCc2nc(NC(=O)C3CC3)sc2C1 (stereo not drawn)	inactive
CCCCn1nnc(NC(=O)c2ccc(-c3ccccc3)cc2)n1	inactive
OCCN1CCN(Cc2cc(Cl)c3cccnc3c2O)CC1	inactive
CCn1cc(C(=O)NCc2ccco2)c(=O)c2cc(S(=O)(=O)N3CC(C)CC(C)C3)ccc21 (stereo not drawn)	inactive
Cc1cc(N)n2ncc(-c3ccccc3)c2n1	inactive
CC(C)N(Cc1nc(-c2ccc(Cl)cc2)no1)C(=O)CN(C)S(=O)(=O)c1ccc(Cl)cc1	inactive
Cc1nn(-c2ccccc2)c2c1C1(C(=O)N(C(C)C)c3ccccc31)C(C#N)=C(N)O2 (stereo not drawn)	inactive
Cc1ccc2cc(CCNC(=O)C(C)C)c(=O)[nH]c2c1	inactive
COc1ccc(CCN(Cc2cc3cccc(C)c3[nH]c2=O)C(=O)NC2CCCCC2)cc1OC	inactive
O=C(Cc1ccccc1)Nc1ccc(NC(=O)c2ccco2)nc1	inactive
CNc1nnc(-c2cccc(N(C)C)c2)s1	inactive
Cc1nc(-c2cccc(NC(=O)c3cccs3)c2)cs1	inactive

SMILES	outcome
COC(=O)C12CC3CC(C1)CC(n1cnc(Cl)n1)(C3)C2	inactive
c1cnc(N2CC[N+]3(CCCC3)CC2)nc1	inactive
CCn1cc(C(=O)N2CCCC2)c(=O)c2cc(S(=O)(=O)N(C)C)ccc21	inactive
O=C(O)c1c2c(nc3ccc(F)cc13)CCC2	inactive
CCOC(=O)c1c(NC(=O)CN(C)C)sc(C(=O)N(CC)CC)c1C	inactive
CC1=CC(C)(C)N(C(=O)c2ccccc2)c2ccc(C)cc21	inactive
CCCNC(=O)c1ccc(-c2nc3ccccc3s2)s1	inactive
CC(=Nc1ccccc1)C1=C(O)CSC1=O	inactive
CC(CC(=O)O)CC(=O)Nc1ccccc1C(=O)O (stereo not drawn)	inactive
CC(=O)N1c2ccccc2C(=O)OC1c1cccnc1 (stereo not drawn)	inactive
CCCCOC(=O)c1ccc(NC(=O)CSc2nncn2C)cc1	active
Nc1ccc2oc(-c3cccc4ccccc34)nc2c1	inactive
Cc1ccc2cc3c(N)c(C(=O)N4CCOCC4)sc3nc2c1	inactive
c1ccc(OCCSc2nnnn2-c2ccccc2)cc1	inactive
O=c1[nH]c(NCCO)nc2ncn(Cc3ccccc3)c12	inactive
Brc1ccc2nc(CSc3ncn[nH]3)cn2c1	inactive
CN(C)S(=O)(=O)c1ccc2nc(NC(=O)c3cccs3)sc2c1	inactive
COc1cc(NC(=O)CN(c2ccc(C)cc2)S(=O)(=O)c2c(C)nn(C)c2C)cc(OC)c1	inactive
Cc1nnc(Sc2nc(Sc3nnc(C)s3)nc(N3CCN(C)CC3)n2)s1	active
COc1ccc(S(=O)(=O)Cc2ccc(C(=O)N3CCc4ccccc4C3)o2)cc1	inactive
CC(C)OC(=O)CSc1nnc(-c2cccnc2)n1Cc1ccccc1	inactive

SMILES	outcome
C/C(=N/NC(=O)c1cc(C(C)C)[nH]n1)c1cccs1	inactive
CCOCCCn1c(SCC(=O)NC(C)(C)C)nc2ccccc2c1=O	inactive
O=C1c2ccccc2NC(c2ccc(Cl)cc2Cl)N1Cc1ccccc1 (stereo not drawn)	inactive
COc1ccc(C)c(S(=O)(=O)Nc2ccc(OCC(=O)O)cc2)c1	inactive
COC(=O)c1ccc(OC(=O)c2ccco2)cc1	inactive
Clc1cc(NCc2cccs2)ccc1N1CCOCC1	inactive
CC(=O)N(Cc1ccc(F)cc1)C1=C(NCc2ccccc2)C(=O)c2ccccc2C1=O	active
c1c2c(cc3sc(N4CCCCC4)nc13)OCCO2	active
CCc1ccc(-c2nn[nH]n2)cc1	inactive
Cc1csc2nc(CSc3ccc(Cl)cc3)cn12	inactive
Nc1nc(-c2nc3ccccc3[nH]2)cs1	inactive
CC(=O)c1c(C)[nH]c(C(=O)Nc2cc(C)cc(C)c2)c1C	inactive
O=C(O)CNS(=O)(=O)c1cc(Cl)c(Cl)cc1Cl	inactive
CCOc1ccc(-c2cc(CCCC(=O)NCCc3ccccc3)no2)cc1	inactive
COc1ccc(CS(=O)(=O)/C(Cl)=C(/Cl)C(=O)Nc2ccc(OC)nc2)cc1	active
COc1cccc(C(=O)Cn2c(NCCO)nc3ccccc32)c1	inactive
CCOC(=O)CSc1nc(-c2ccccc2)cc(C(F)(F)F)n1	inactive
C/C=C/COC(=O)c1[nH]c2c(c1C)C(=O)CC(c1ccco1)C2 (stereo not drawn)	active
CCC(C)C(=O)N1CCc2cc(-c3csc(N)n3)ccc21 (stereo not drawn)	inactive
S=C(Nc1ccccc1)c1ccccn1	inactive
CC(C)(O)c1cc(=O)sc2nc3ccccc3n12	inactive
